What was measured:
Experiment in all cases: relative induction of RFP reporter vs primary effector (background-corrected); higher = stronger activation of the biosensor
Details in all cases: inducer concentration 5 mM; 6 h; Cupriavidus necator H16; minimal medium + 0.4% gluconate
[1] = system: AcoR/P_H16_RS19445 acetoin biosensor (pEH052)
Description: (§1)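 C. necator H16 strains, each carrying one of 21 transcription factor/inducible promoter–mRFP biosensor plasmids, were grown in minimal medium in 96-well plates (robotic platform). Each was exposed to 46 structurally or metabolically related compounds at 5 mM at 30 °C. OD-normalised RFP fluorescence was read 6 h later and expressed as relative induction (%) = 100 × (FL compound − FL uninduced)/(FL primary inducer − FL uninduced); mean of n=4.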

[2] = system: AraC/P_araBAD L-arabinose biosensor (pEH176)
Description: as §1

[3] = system: BenM/P_H16_RS09790 benzoate biosensor (pEH148)
Description: as §1

[4] = system: FdsR/P_H16_RS03165 formate biosensor (pEH134)
Description: as §1

[5] = system: GabR/P_H16_RS23655 GABA biosensor (pEH256)
Description: as §1

[6] = system: HpdR/P_H16_RS18295 3-hydroxypropanoate biosensor (pEH010)
Description: as §1

[7] = system: KynR/P_H16_RS14030 L-kynurenine biosensor (pEH136)
Description: as §1

[8] = system: NahR/P_H16_RS08125 salicylate biosensor (pEH042)
Description: as §1

[9] = system: OapR/P_H16_RS01330 beta-alanine biosensor (pEH147)
Description: as §1

[10] = system: PcaQ/P_H16_RS30145 3,4-dihydroxybenzoate biosensor (pEH161)
Description: as §1

[11] = system: PhgR/P_H16_RS05530 phenylglyoxylate biosensor (pEH155)
Description: as §1

[12] = system: PhhR/P_H16_RS18365 L-phenylalanine biosensor (pEH137)
Description: as §1

[13] = system: SauR/P_H16_RS13695 sulfonatoacetate biosensor (pEH157)
Description: as §1

[14] = system: TtdR/P_H16_RS10665 tartrate biosensor (pEH083)
Description: as §1

[15] = system: XdhR/P_H16_RS05055 xanthine biosensor (pEH154)
Description: as §1

[16] = system: heterologous inducible system pEH002 (rhamnose/acrylate/cumate/itaconate set)
Description: as §1

[17] = system: heterologous inducible system pEH020 (rhamnose/acrylate/cumate/itaconate set)
Description: as §1

[18] = system: heterologous inducible system pEH040 (rhamnose/acrylate/cumate/itaconate set)
Description: as §1

[19] = system: heterologous inducible system pEH086 (rhamnose/acrylate/cumate/itaconate set)
Description: as §1
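Note: RFP excited at 585 nm with emission read at 620 nm, culture medium blanks subtracted from fluorescence and absorbance prior to normalisation.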

| Compound | relative induction of RFP reporter [1] | relative induction of RFP reporter [2] | relative induction of RFP reporter [3] | relative induction of RFP reporter [4] | relative induction of RFP reporter [5] | relative induction of RFP reporter [6] | relative induction of RFP reporter [7] | relative induction of RFP reporter [8] | relative induction of RFP reporter [9] | relative induction of RFP reporter [10] | relative induction of RFP reporter [11] | relative induction of RFP reporter [12] | relative induction of RFP reporter [13] | relative induction of RFP reporter [14] | relative induction of RFP reporter [15] | relative induction of RFP reporter [16] | relative induction of RFP reporter [17] | relative induction of RFP reporter [18] | relative induction of RFP reporter [19] |
| --- | --- | --- | --- | --- | --- | --- | --- | --- | --- | --- | --- | --- | --- | --- | --- | --- | --- | --- | --- |
| O=C(O)c1c(O)cccc1O [2,6-dihydroxybenzoate] | 2.22% | 0.019% | 0.0383% | -4.96% | 1.87% | 0.277% | 0.406% | 8.29% | 0.369% | 0.0449% | -0.403% | 0.0318% | 0.0103% | -0.411% | 0.89% | 0.00673% | 2.01% | 0.428% | 0.26% |
| O=c1[nH]cnc2nc[nH]c12 [hypoxanthine] | -1.99% | 0.0138% | -0.0181% | -4.61% | -0.0294% | 0.126% | -0.263% | 0.0182% | 1.08% | -0.186% | 0.109% | -0.204% | 0.0689% | 0.797% | 166% | 0.00894% | -1.8% | -0.718% | 0.0665% |
| CC(=O)CCC(=O)O [levulinic acid] | -2.12% | 0.00636% | -0.0388% | -11.8% | -2.89% | -0.37% | -0.594% | -0.0149% | -1.91% | -0.265% | -0.187% | -0.623% | -0.0306% | 1.16% | -0.941% | 0.0157% | -1.82% | -1.61% | -0.139% |
| O=C(O)CNC(=O)c1ccccc1 [N-benzoylglycine] | -2.37% | -0.0115% | 21.2% | 40.1% | -0.301% | -0.376% | 0.0257% | 0.0182% | -1.12% | -0.215% | -0.146% | -0.604% | -0.018% | -0.285% | -0.852% | -0.00397% | -2.44% | -1.84% | -0.117% |
| O=C(O)c1cc(=O)c2ccccc2[nH]1 [kynurenate] | -1.75% | -0.028% | -0.0535% | -9.16% | -2.49% | -0.379% | 0.25% | 0.0049% | -1.34% | 0.113% | -0.313% | -0.383% | 0.00396% | -0.284% | -0.96% | 0.00297% | -2.26% | -1.57% | -0.378% |
| C[C@@H](O)C(=O)O [D-lactate] | -2.25% | -0.0311% | -0.0413% | -1.67% | -2.02% | -0.134% | 0.0968% | -0.00031% | -0.533% | -0.113% | -0.587% | -0.462% | 0.0141% | 0.347% | -0.947% | 0.0109% | -0.802% | -1.93% | 0.366% |
| NCC(=O)O [glycine] | -0.038% | -0.0181% | 0.0164% | -5.21% | 0.401% | -0.178% | 0.211% | 0.0163% | -0.454% | 0.00408% | -0.415% | -0.384% | 0.0965% | 0.812% | -0.0501% | 0.0153% | -0.252% | 0.354% | 0.274% |
| O=C(O)C1=CCCCC1 [cyclohexene-1-carboxylate] | 2.55% | -0.0101% | 156% | -3.7% | -1.27% | -0.493% | 0.423% | -0.00892% | 1.03% | -0.0381% | -0.121% | -0.244% | 0.0222% | 0.391% | 0.161% | 0.0231% | 0.24% | 1.34% | 0.551% |
